Data published in the supplement of paper PMC5940239.

Experiments:
[1] = system: Madurella mycetomatis MM55; settings: 7 days
[2] = system: Madurella mycetomatis MM55; assay: IC90; higher = less potent; settings: 7 days
[3] = system: Madurella mycetomatis MM55; assay: percent growth relative to solvent control; higher = less inhibition, active = 20 or less; settings: 100 µM; 7 days

SMILES | IC50 [1] | IC90 [2] | percent growth [3]
Cc1cc(C)nc(-n2nc(C)cc2Nc2ccccc2)n1 | 58.1 µM | 91.3 µM | -0.531% (active)
CC(C)NCC(=O)Nc1cccc(C(=O)Nc2cccc(C(F)(F)F)c2)c1 | 62 µM | 93.7 µM | 2.17% (active)
O=C(NC1CCN(c2ccnc3ccccc23)C1)c1cccc(C(F)(F)F)c1 (stereo unspecified) | 61.6 µM | 94.8 µM | 3.94% (active)
c1coc(CNc2nc(N3CCCCC3)nc3ccccc23)c1 | 10.2 µM | 15.5 µM | 1.16% (active)
O=C(Nc1nc(-c2ccccn2)cs1)c1cncn1-c1ccccc1 | 10.8 µM | 40.8 µM | 1.78% (active)
NC(CC(=O)c1ccc(Cl)cc1Cl)C(Cl)(Cl)Cl (stereo unspecified) | 58.1 µM | 95 µM | 5.11% (active)
Cc1ccc2c(c1C)NC(=O)C21NN=C(c2ccccc2)S1 (stereo unspecified) | 37.9 µM | 61.2 µM | 4.4% (active)
COc1cccc(-c2nc3c(N4CCCC4)cccc3n2CC2CCCN2)n1 (stereo unspecified) | 37.4 µM | 84 µM | -0.727% (active)
Cc1cccc(-c2nc(Nc3ccncn3)c3sccc3n2)n1 | 35.2 µM | 88.1 µM | 1.77% (active)
COc1ccc(C2=NN(C3CCCCCC3)C(=O)[C@@H]3CC=CC[C@H]23)cc1OCCCCOc1ccc(-c2nn[nH]n2)cc1 | 18.6 µM | 53.5 µM | -1.09% (active)
CC(C)(C(=O)Nc1ccc(F)cc1)n1cc(-c2ccccc2F)cn1 | 56.2 µM | 96.1 µM | 6.9% (active)
COc1ccccc1CNC(=O)c1cc(C2CC2)nc2c1cnn2C(C)C | 51.9 µM | 88.8 µM | -2.92% (active)
O=C(Nc1nnc(-c2ccc(Cl)cc2)o1)c1cccc(C(F)(F)F)c1 | 10.6 µM | 39.2 µM | 3.76% (active)
CNCCC(Oc1ccc(C(F)(F)F)cc1)c1ccccc1 (stereo unspecified) | 10.1 µM | 18.6 µM | 1.78% (active)
Cc1cc(NCC(C)C)c2n[nH]c(-c3ccccc3)c2n1 | 52.5 µM | 89.3 µM | -1.5% (active)
N#CCN(CCCCN1CCN(c2ccc(F)cc2)CC1)C(=O)OCc1ccccc1 | 64.3 µM | 93.7 µM | 1.57% (active)
c1ccc(Oc2ccc(-c3cc(CN4CCOCC4)[nH]n3)cc2)cc1 | 65.4 µM | 95.6 µM | 3.77% (active)
O=C(C1CCN(c2cc(-n3cccc3)ncn2)CC1)N1CCc2ccccc2C1 | 62.1 µM | 91.5 µM | 3.17% (active)
CN1CCCN(C(c2ccccc2)c2ccc(Cl)cc2)CC1 (stereo unspecified) | 10.2 µM | 18.6 µM | 2.74% (active)
Cc1nc(-c2cccc(NCc3ccccc3)c2)[nH]c1C | 64 µM | 93.6 µM | 1.75% (active)
CNC(=O)c1cc(S(=O)(=O)N2CCN(c3ccccn3)CC2)cs1 | – | – | 143% (inactive)

SMILES | IC50 [1] | IC90 [2] | percent growth [3]
CCOc1ccc(-c2nc(NC(=O)CS(=O)(=O)c3ccccc3)sc2C)cc1 | – | – | 51.4% (inactive)
CCCS(=O)(=O)N1CCC(CO)(Cc2ccccc2C(F)(F)F)CC1 | – | – | 37.4% (inactive)
COc1ccc(C2=NCCN2)cc1-c1cn(-c2cccc(C3=NCCN3)c2)nn1 | – | – | 94% (inactive)
COc1cc(C2=NCCN2)cc2cc(-c3ccc(C4=NCCN4)cc3)oc12 | 48.3 µM | 88.8 µM | -1.77% (active)
CC1=NN(c2nc3ccccc3s2)C(=O)C1Cc1cccc2ccccc12 (stereo unspecified) | 62.1 µM | 93 µM | 1.31% (active)
Cc1ccc(S(=O)(=O)Nc2ccc(CN3CCN(C(=O)c4cccc(C#N)c4)CC3)cc2)cc1 | – | – | 90.9% (inactive)
NCCN(C(=O)c1ccc(Cl)cc1Cl)c1ccc(OCc2ccc(Cl)cc2)cc1 | 10.5 µM | 17.9 µM | 4.52% (active)
COc1cc(OC)cc(C(=O)NCC2Cc3cc(Cl)cc(-c4ccncc4)c3O2)c1 (stereo unspecified) | – | – | 55.9% (inactive)
CCCCc1ccc(NC(=O)Nc2ccc(O[C@H]3CCCC[C@@H]3N(C)c3ccccc3)c(F)c2)cc1 | – | – | 122% (inactive)
O=C(NCc1nnc2n1CCCCC2)c1ccc(-c2ccc(F)cc2)o1 | – | – | 87.7% (inactive)
COc1ccc(-c2nn(C(C)C)c3ncnc(N)c23)cc1OC | – | – | 22.9% (inactive)
Cc1cccc(Cn2ccc(NC(=O)c3ccc4c(c3)OCO4)n2)c1 | 60.1 µM | 90.7 µM | -0.936% (active)
COc1ccc(CN2CCOc3ccc(C(C)(O)CN(C)C)cc3C2)cc1C (stereo unspecified) | 60.6 µM | 93.5 µM | 2.42% (active)
COc1cc(NC(C)CCCN)c2ncccc2c1 (stereo unspecified) | 64.5 µM | 92.8 µM | 0.211% (active)
Nc1ncnc2[nH]nc(Cc3cccc4ccccc34)c12 | – | – | 118% (inactive)
Oc1c(I)cc(I)c2cccnc12 | 2.55 µM | 4.65 µM | -2.46% (active)
Cc1ccc2[nH]c3c(NCCN(C)C)ncnc3c2c1 | – | – | 94.1% (inactive)
O=C(Nc1ccc(C(F)(F)F)c(C(F)(F)F)c1)c1cc(Cl)ccc1O | 1.45 µM | 3.8 µM | -2.39% (active)
C[C@H](C(N)=O)N1CCCC[C@H]1c1ccc(OCc2cccc(F)c2)cc1 | 64.2 µM | 94.4 µM | 2.85% (active)
COc1ccc(C(=N)N)cc1-c1cn(-c2ccc(C(=N)N)cc2)nn1 | 56.6 µM | 89.2 µM | -3.41% (active)
O=C(Cn1ccnc1[N+](=O)[O-])NCc1ccccc1 | – | – | 129% (inactive)

SMILES | IC50 [1] | IC90 [2] | percent growth [3]
CCCCc1ccc(C(=O)Nc2nccc3ccccc23)nc1 | 54.6 µM | 86 µM | -1.16% (active)
C[C@H]1c2cccc(O)c2C(=O)C2=C(O)[C@]3(O)C(=O)C(C(N)=O)=C(O)[C@@H](N(C)C)[C@@H]3[C@@H](O)[C@@H]21 | – | – | 121% (inactive)
Cc1cc(O)nc(-n2nc(C)cc2C)n1 | – | – | 66.4% (inactive)
CC(C)n1nc(-c2cc3c(Cl)cccc3[nH]2)c2c(N)ncnc21 | 52.5 µM | 89 µM | -3.21% (active)
c1ccc2c(c1)CN(CC1CC1)CC1(CCN(Cc3c[nH]c4cnccc34)CC1)O2 | 62.9 µM | 96 µM | 5.33% (active)
c1ccc(-c2[nH]c3ccccc3c2C(c2ccccn2)N2CCCC2)cc1 (stereo unspecified) | 34.8 µM | 94.6 µM | 5.96% (active)
O=C(COc1cccc(F)c1)Nc1nc(-c2ccccn2)cs1 | 8.85 µM | 16.1 µM | 0.599% (active)
CN1CCN(CCCOc2ncc(Nc3ncc(-c4ccc(C(F)(F)F)c(F)c4)nc3C(N)=O)cn2)CC1 | 25.7 µM | 85.2 µM | -0.0728% (active)
O=C(c1cc2ccccc2o1)N1CCN(Cc2ccc3c(c2)OCO3)CC1 | 45.1 µM | 87.5 µM | 3.51% (active)
CCN(CC)CCCCCCNc1cc(OC)cc2c(C)ccnc12 | 9.8 µM | 17.8 µM | -1.36% (active)
CCc1ccc(S(=O)(=O)Nc2cc(CN3CCN(CCC(C)C)CC3)ccc2C)cc1 | 59.9 µM | 91.5 µM | -0.809% (active)
Cc1cc(Nc2ccc(C(F)(F)F)cc2)n2ccnc2n1 | – | – | 77.4% (inactive)
CCc1nc2ccc(Cl)cn2c1C(=O)NCc1ccc(N2CCC(c3ccc(OC(F)(F)F)cc3)CC2)cc1 | – | – | 126% (inactive)
O=C(Nc1cccc(-c2ccc(NCCCN3CCCC3)nc2)c1)c1ccccc1 | 53.1 µM | 90.9 µM | -1.11% (active)
O=C(NC1CCCCC1)N1CCN(Cc2ccc3c(c2)OCO3)CC1 | – | – | 74.6% (inactive)
Nc1ccc(C(=O)Nc2ccc(-c3nc4ccccc4o3)cc2)cc1 | – | – | 100% (inactive)
O=C(NCc1ccco1)N1CCN(Cc2ccc(Cl)s2)CC1 | – | – | 90.6% (inactive)
Nc1ccc2ncnc(Nc3ccc(OCc4cccc(F)c4)c(Cl)c3)c2c1 | – | – | 92.1% (inactive)
Nc1ncc(-c2ccc(C(F)(F)F)nc2)cc1-c1ccc(C(F)(F)F)nc1 | – | – | 94.5% (inactive)
